Measurements published in the supplement of paper PMC7366291.
Where a name gives a salt, the structure may show the parent alone. ± gives the standard deviation of the averaged measurements.

The molecules below were run on Danio rerio Tg(wt1b:EGFP) embryo, pronephros (assay: pronephric angle neck segment to proximal convoluted tubule (mean of left and right), fold change vs DMSO control; higher = larger pronephric angle). Conditions: 25 µM; exposure: 24-48 hpf.
How it was run: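 Features are reported as fold changes against the mean of same-day DMSO-treated embryos. Before that, values more than 2 SD away from the feature mean were excluded. The embryos, dechorionated Tg(wt1b:EGFP) zebrafish, had been exposed from 24 to 48 hpf at 28.5°C to 25 μM compound in 0.5% DMSO in HEPES-buffered E3 with 0.003% PTU, and distances and angles came from 16 manually set points on maximum projections of dorsal pronephros images in Fiji.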

Row | Compound | pronephric angle neck segment
1 | CN(C)C(=O)Oc1ccc[n+](C)c1 [Pyridostigmine iodide] | 1.03 ± 0.013
2 | O=c1[nH]oc2c1CCNC2 [THIP Hydrochloride] | 0.961 ± 0.03
3 | S=C(NC1CCCCC1)N1CCC(c2cnc[nH]2)CC1 [Thioperamide maleate] | 1.06 ± 0.013
4 | CC[C@@H](CO)NC(=O)[C@@H]1C=C2c3cccc4[nH]cc(c34)C[C@H]2N(C)C1 [Methylergometrine maleate] | 1.05 ± 0.031
5 | C[C@]12Cc3c[nH]nc3C[C@@H]1CC[C@@H]1[C@@H]2CC[C@@]2(C)[C@H]1CC[C@]2(C)O [Stanozolol] | 1.01 ± 0.085
6 | COc1ccc(OC)c(C(O)C(C)N)c1 (configuration not stated) [Methoxamine hydrochloride] | 0.976 ± 0.021
7 | CC(NC(C)(C)C)C(=O)c1cccc(Cl)c1 (configuration not stated) [Bupropion hydrochloride] | 1.03 ± 0.011
8 | C(#CCN1CCCC1)CN1CCCC1 [Tremorine dihydrochloride] | 1.03 ± 0.015
9 | NCCc1c[nH]c2ccc(O)cc12 [Serotonin hydrochloride] | 1.064 ± 0.007
10 | COc1cccc(C2(O)CCCCC2CN(C)C)c1 (configuration not stated) [Tramadol hydrochloride] | 0.9988 ± 0.0034
11 | NC(=O)CN1CCCC1=O [Piracetam] | 0.914 ± 0.051
12 | COc1cc2c(c(OC)c1OC)-c1ccc(OC)c(=O)cc1[C@@H](NC(C)=O)CC2 [Colchicine] | 1.06 ± 0.044
13 | C[C@]12CCC(=O)C=C1C=C[C@@H]1[C@@H]2CC[C@@]2(C)[C@H]1CC[C@@]2(O)CCC(=O)O [Canrenoic acid potassium salt] | 0.97 ± 0.046
14 | NCC1(CC(=O)O)CCCCC1 [Gabapentin] | 0.981 ± 0.016
15 | CN1[C@@H]2CC[C@H]1C[C@@H](OC1c3ccccc3CCc3ccccc31)C2 [Deptropine citrate] | 0.939 ± 0.061
16 | CC(Cc1ccc(O)cc1)NCC(O)c1cc(O)cc(O)c1 (configuration not stated) [Fenoterol hydrobromide] | 0.916 ± 0.028
17 | c1ccc2nc(N3CCNCC3)ccc2c1 [Quipazine dimaleate salt] | 1.022 ± 0.0046
